{"source": "PubChem BioAssay AID463173", "about": "(ICCB-Longwood Screening Facility, Harvard Medical School, 2010)", "note": "Screen size: about 52,000 compounds; about 4,300 (8.3%) were called active. This is one part of a sample in which actives are shown more often than they occur. Unmarked numbers belong to inactive results. No stated cut-off is given here; in the data, active means survival mostly below about 52% (no sharp cut-off); inactive means mostly above about 56%."}
{"test_system": "DeltatarO mutant", "test": "S. aureus survival, RN4220 and DeltatarO strains – OD600, teichoic acid synthesis inhibitors, primary screen (AID 463173)", "details": "S. aureus RN4220 wild type/DeltatarO growth, OD600, 18 h, stronger effect = lower value, screened at 18.75 µg/mL (by protocol)"}
{"smiles": "Cc1ccc(-c2cn3c(n2)sc2cc(C(=O)NCCCc4ccccc4)ccc23)c(C)c1", "survival": "48%"}
{"smiles": "Cc1ccc2nc(-c3ccsc3)c(Nc3ccc(C(C)C)cc3)n2c1", "survival": "124%"}
{"smiles": "O=C(CSc1nc2c([nH]c3ccccc32)c(=O)n1-c1ccccc1)N1CCc2ccccc21", "survival": "101%"}
{"smiles": "COc1ccc(Nc2c(-c3ccc(Cl)cc3)nc3cnccn23)cc1OC", "survival": "58%"}
{"smiles": "CCOC(=O)c1ccc(Nc2nc3nonc3nc2Nc2cccc(C)c2C)cc1", "survival": "-1% (active)"}
{"smiles": "Cc1cccc(NC(=O)CSc2nc(C)cc(C)c2C(=O)Nc2ccc(Cl)cc2)c1", "survival": "44%"}
{"smiles": "O=S1(=O)c2ccccc2N(Cc2ccc(Cl)cc2)c2ccccc21", "survival": "131%"}
{"smiles": "Cc1cc(C)cc(NC(=O)C2CCN(S(=O)(=O)c3ccc4c(c3)oc(=O)n4C)CC2)c1", "survival": "95%"}
{"smiles": "CCOC(=O)c1c(C)[nH]c(C)c1S(=O)(=O)NCC(=O)Nc1ccc(CC)cc1", "survival": "96%"}
{"smiles": "COc1ccccc1CNC(=O)c1cn(C)c2ccc(S(=O)(=O)N3CCC(C)CC3)cc2c1=O", "survival": "92%"}
{"smiles": "Cc1ccc2nc(NC(=O)c3ccc(S(=O)(=O)N4CCCc5ccccc54)cc3)sc2c1", "survival": "144%"}
{"smiles": "Cc1ccc(-c2cc(C(F)(F)F)n3nc(-c4cccc(Br)c4)cc3n2)cc1", "survival": "46% (active)"}
{"smiles": "COc1ccc(NC(=O)c2cc(C3CC3)nc3c2c(C)nn3-c2ccc(C)cc2)cc1OC", "survival": "144%"}
{"smiles": "CCOC(=O)c1cccc(NC(=O)CCn2c(-c3ccc(F)cc3)cc(C(=O)OCC)c2C)c1", "survival": "76%"}
{"smiles": "O=C(O)C1CSC(c2cccs2)N1", "note": "(stereo not drawn)", "survival": "83%"}
{"smiles": "CCN(CC)c1cc(NC2CCCCC2)c2c3c(onc13)-c1ccccc1C2=O", "survival": "1% (active)"}
{"smiles": "O=C(c1ccc(F)cc1)n1nc(-c2cccnc2)nc1NCc1ccc(F)cc1", "survival": "73%"}
{"smiles": "COc1ccccc1-c1cc(C(F)(F)F)nc(S(=O)(=O)CCCC(=O)Nc2cc(Br)ccc2O)n1", "survival": "45% (active)"}
{"smiles": "O=C(O)C(Cc1c[nH]c2ccccc12)Nc1ncnc2c1oc1ccccc12", "note": "(stereo not drawn)", "survival": "76%"}
{"smiles": "Cc1cccc(NC(=O)C(=O)NCCc2sc(-c3ccccc3)nc2C)c1C", "survival": "79%"}
{"smiles": "CN(C)c1cccc(C(=O)Nc2nc3ccc(S(=O)(=O)NC(C)(C)C)cc3s2)c1", "survival": "47% (active)"}
{"smiles": "Cc1ccc(C)c(Cn2c(=O)n(Cc3ccco3)c(=O)c3oc4ccccc4c32)c1", "survival": "97%"}
{"smiles": "Cc1ccc(NC(=O)c2ccc(NC(=O)N3CCSc4ncccc43)cc2)c(C)c1", "survival": "86%"}
{"smiles": "COc1ccccc1N1CCN(CC(O)COc2ccc(Cl)c(C)c2)CC1", "note": "(stereo not drawn)", "survival": "59%"}
{"smiles": "COc1ccccc1N1CCN(c2ncnc3c2c(-c2ccccc2)cn3-c2cccc(C)c2)CC1", "survival": "70%"}
{"smiles": "COc1ccc(OC)c2sc(N3CCN(C(=O)CCS(=O)(=O)c4ccc(F)cc4)CC3)nc12", "survival": "94%"}
{"smiles": "COc1ccccc1Nc1nc2ccc(Cl)cc2nc1-n1nc(C)cc1C", "survival": "133%"}
{"smiles": "Cc1ccc(C)c(CNC(=O)c2ccc3c(c2)nc2n3CCOC2)c1", "survival": "67%"}
{"smiles": "Cc1nnc(N2CCN(c3cccc(C(F)(F)F)c3)CC2)c2c1nnn2Cc1ccccc1", "survival": "80%"}
{"smiles": "Cc1ccccc1Cn1nnc2c(=O)[nH]c(C3CCCN(C(=O)c4ccc(C(C)(C)C)cc4)C3)nc21", "note": "(stereo not drawn)", "survival": "7% (active)"}
{"smiles": "COc1ccc(CCNC(=O)C2COc3ccccc3C2)cc1OC", "note": "(stereo not drawn)", "survival": "75%"}
{"smiles": "COc1ccc(NC(=O)Cn2nnc(C(=O)NCc3ccc4c(c3)OCO4)c2N)cc1", "survival": "76%"}
{"smiles": "CCCCOc1ccc(C2C(=O)N(C3CCCCC3)CC(=O)N2C2CCCCC2)cc1", "note": "(stereo not drawn)", "survival": "94%"}
{"smiles": "CCOc1ccc(NC(=O)c2cc(S(=O)(=O)N3CCCCCC3)cn2C)cc1", "survival": "120%"}
{"smiles": "CCOC(=O)c1c(NC(=O)C2c3ccccc3Oc3ccccc32)sc(C)c1CC", "survival": "24% (active)"}
{"smiles": "O=C1CC(c2nc3ccccc3n2CCCOc2ccccc2)CN1c1ccc(F)cc1", "note": "(stereo not drawn)", "survival": "97%"}
{"smiles": "COC(=O)c1ccc(Cn2nnc3c(=O)[nH]c(C4CCCN(S(=O)(=O)c5ccccc5Cl)C4)nc32)cc1", "note": "(stereo not drawn)", "survival": "68%"}
{"smiles": "Cc1ccc(NC(=O)c2nc(S(C)(=O)=O)ncc2N(Cc2cccc(F)c2)Cc2ccco2)cc1C", "survival": "45%"}
{"smiles": "COc1cc(C2C(C#N)=C(N)Oc3n[nH]c(C(F)(F)F)c32)ccc1OCC(N)=O", "note": "(stereo not drawn)", "survival": "72%"}
{"smiles": "O=C(Nc1nnc(C(F)(F)F)s1)c1ccccc1", "survival": "24% (active)"}
{"smiles": "COc1ccc(C(=O)Nc2nc(-c3ccc(Br)cc3)ns2)cc1", "survival": "58% (active)"}
{"smiles": "COc1ccc2c(C)c(CCC(=O)NCc3ccccc3Cl)c(=O)oc2c1C", "survival": "63%"}
{"smiles": "COc1ccc(CN2C(=O)C(NC(=O)c3ccccc3OC)(C(F)(F)F)N=C2c2ccccc2)cc1", "note": "(stereo not drawn)", "survival": "87%"}
{"smiles": "O=C(CSc1n[nH]c(-c2ccc(F)cc2)n1)N1CCN(c2ccc(F)cc2)CC1", "survival": "-5% (active)"}
{"smiles": "Cc1ccc(Nc2c(-c3cccnc3)nc3ccc(Br)cn23)cc1", "survival": "80%"}
{"smiles": "CCOC(=O)c1[nH]c(C)c(CCC(=O)Nc2cc(Cl)c(OC)cc2OC)c1C", "survival": "122%"}
{"smiles": "CC(=O)c1ccc(NS(=O)(=O)c2ccc3[nH]c4c(c3c2)CCCCCC4)cc1", "survival": "84%"}
{"smiles": "Cc1ccc(N(C)S(=O)(=O)c2ccc3c(c2)C(C)(C)C(=O)N3C)cc1C", "survival": "80%"}
{"smiles": "COc1ccc(F)cc1NC(=O)C1CCN(c2nc(-c3ccc(OC)c(OC)c3)no2)CC1", "survival": "48%"}
{"smiles": "Cc1cccc(CS(=O)(=O)Cc2ccc(C(=O)NCc3ccc(Cl)cc3)o2)c1", "survival": "130%"}
{"smiles": "Cc1ccccc1CN1C(=O)c2ccccc2S(=O)c2ccc(C(=O)NCc3ccco3)cc21", "note": "(stereo not drawn)", "survival": "71%"}
{"smiles": "COc1cc(C(=O)N(Cc2ccc(N(C)C)cc2)CC2CCCO2)cc(OC)c1OC", "note": "(stereo not drawn)", "survival": "47% (active)"}
{"smiles": "CCC(CC)C(=O)Nc1cccc(-c2nc3cccnc3s2)c1", "survival": "80%"}
{"smiles": "O=C(c1cc2ccccc2oc1=O)N(Cc1ccc(F)cc1)Cc1ccco1", "survival": "41% (active)"}
{"smiles": "COc1ccc(CNS(=O)(=O)c2cc(Br)cc3c2N(C(C)=O)C(C)C3)cc1", "note": "(stereo not drawn)", "survival": "131%"}
{"smiles": "Cc1cccc(OCc2nnc(SCC(=O)N3c4ccccc4CCc4ccccc43)o2)c1", "survival": "99%"}
{"smiles": "COc1ccc(OC)c(CCNC(=O)c2sc3nc4n(c(=O)c3c2C)CCCC4)c1", "survival": "80%"}
{"smiles": "COc1cccc(NC(=O)C(Cc2ccccc2)N2Cc3ccccc3C2=O)c1", "note": "(stereo not drawn)", "survival": "66%"}
